# Results filed as inconclusive are left out. Where a call stands in place of a potency, no number is given. Calls of active or inactive are those of the source. Calls come from the whole dose curve; as a rule, active = well fitted inhibition curve with a large enough effect; inconclusive = small, poorly fitted or top-dose-only effect; inactive = flat fitted curve, though single readings scatter.
# Assay: P-glycoprotein substrates identified in KB-8-5-11 adenocarcinoma cell line, qHTS therapeutic library screen (AID 1346987); note: nearly all actives have a fitted effect of over 65% in size
# Settings: KB-8-5-11 (P-gp overexpressing) viability, CellTiter-Glo, 72 h; series mostly up to 44.5 µM
# Summary of the method: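 KB-8-5-11: colchicine-selected sub-line of KB-3-1 over-expressing P-gp; assay medium lacked colchicine. 72 h drug exposure at 37 degree C, CellTiter-Glo.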
# Potency is the fitted concentration of half-maximal effect.
row,SMILES,Potency
1,O=C(NCCN1CCC(n2c(=O)[nH]c3ccccc32)CC1)c1cc2cc(F)ccc2[nH]1,inactive
2,O=C(NO)c1ccc(CC(=O)N(CCO)c2ccccc2)cc1,inactive
3,C=CC(C)(C)c1[nH]c2ccccc2c1C[C@@H]1NC(=O)[C@H](C)NC1=O,inactive
4,CN(C)c1ccnc2sc3c(=O)n(N4CCCCCC4)cnc3c12,inactive
5,Nc1nc2c(s1)CCN(Cc1ccc(Cl)cc1)CC2,inactive
6,O=C(NCC(=O)N1CCCC1)Nc1ccc2cnccc2c1,inactive
7,CC(=O)OC[C@]12[C@H](OC(C)=O)[C@H](OC(=O)c3ccccc3)[C@@H]3[C@@H](OC(C)=O)[C@]1(OC3(C)C)[C@H](C)C[C@H](OC(C)=O)[C@@H]2OC(=O)c1ccccc1,inactive
8,CC1(C)OC[C@H](NC(=O)Nc2ccc(Br)cc2Br)[C@H](c2ccccc2)O1,inactive
9,Cn1nc(C(C)(C)C)cc1C(=O)N[C@@H](Cc1cccc(Cl)c1)C(=O)NCC#N,inactive
10,Cn1ncc2cc(-c3cnc(N)c(Cl)c3N3CCC4(CCNC4=O)CC3)ccc21,inactive
11,C/C=C/C=C/c1cc2c(C=O)c(O)c(CC=C(C)C)cc2o1,inactive
12,C[C@]12CC[C@@H]3c4ccc(O)c(O)c4CC[C@H]3[C@@H]1CCC2=O,inactive
13,Cc1cc(C(=O)Nc2cc(Oc3ccc4nc(NC(=O)C5CC5)cn4n3)ccc2C)n(C)n1,9.2 µM (active)
14,COc1ccc2cc(-c3cc(-c4cc(Cl)cc(Cl)c4)nn3C(C)c3ccc(C(=O)NCCC(=O)O)cc3)ccc2c1 (stereo not drawn),inactive
15,O=C(NCC1(N2CCN(c3ccccc3)CC2)CCOCC1)c1cccnc1Sc1ccccc1,inactive
16,CNS(=O)(=O)c1ccccc1Nc1nc(Nc2ccc(N3CCN(C)CC3)cc2OC)ncc1Br,2.06 µM (active)
17,CN(C)CC#CCCC(=O)C(O)(c1ccccc1)C1CCC1 (stereo not drawn),inactive
18,COC(=O)/C=C/C=C/C(=O)OC1C=C2COC(=O)C2(O)C2(C)CCCC(C)(C)C12 (stereo not drawn),inactive
19,O=C1C(Cc2ccc(O)cc2)N2C(=O)CCN(C(=O)NCc3ccccc3)C2CN1Cc1cccc2ccccc12 (stereo not drawn),inactive

row,SMILES,Potency
1,C1=Cc2ccccc2C(=C2CCN(CCCCc3nn[nH]n3)CC2)c2ccccc21,inactive
2,COc1ccc(C#Cc2ccc(C(=O)N3CCC[C@@H](O)C3)c(F)c2)cc1,inactive
3,CC1(C=O)CCCC2(C)C1CCC13CC(CO)C(CCC12)C3 (stereo not drawn),inactive
4,CC(C)C[C@@H]1NC(=O)[C@@H](Cc2ccccc2)NC(=O)C(CCCCCC(=O)C2CO2)NC(=O)[C@@H]2CCCCN2C1=O (stereo partly drawn),3.99 µM (active)
5,COc1c(C(O)CC(C)C)ccc2c1C(=O)OCc1cc(C)cc(O)c1O2 (stereo not drawn),inactive
6,C=C(C)C(=O)O[C@H]1/C(C=O)=C\CC/C(CO)=C/[C@H]2OC(=O)C(=C)[C@@H]2[C@@H]1OC,inactive
7,C=C(C)C(=O)OC1CC2(C)OC(=CC2=O)C(=C)CC2OC(=O)C(=C)C12 (stereo not drawn),10.1 µM (active)
8,COc1ccc2nccc(C(=O)CC[C@@H]3CCN(CC#Cc4cc(F)cc(F)c4F)C[C@@H]3C(=O)O)c2c1,inactive
9,O=C(c1c(F)ccc(NS(=O)(=O)N2CC[C@@H](F)C2)c1F)c1c[nH]c2ncc(-c3cnc(C4CC4)nc3)cc12,inactive
10,Oc1cccc(C2NC(=S)Nc3cccc(F)c32)c1 (stereo not drawn),23.1 µM (active)
11,C=C1CCN([C@H](C)[C@](O)(Cn2cncn2)c2ccc(F)cc2F)CC1,inactive
12,C=C1C(=O)OC2/C=C(\C)CC/C=C(\C)CC(OC(C)=O)C12 (stereo not drawn),inactive
13,CC[C@H]1OC(=O)[C@H](C)[C@@H](O[C@H]2C[C@@](C)(OC)[C@@H](O)[C@H](C)O2)[C@H](C)[C@@H](O[C@@H]2O[C@H](C)C[C@H](N(C)C)[C@H]2O)[C@](C)(O)C[C@@H](C)[C@@H]2N[C@@H](COCCOC)O[C@@H]([C@H]2C)[C@]1(C)O,inactive
14,O=C(O)c1cccc(-c2ccc(-c3cn(C(=O)N4CCCCC4Cc4ccccc4)nn3)cc2)c1 (stereo not drawn),inactive
15,O=C(Nc1ccc(Cl)cc1)Nc1cccc(-c2cccc(N3CCCC3)n2)c1,20.6 µM (active)
16,C=C[C@@]12COC(=O)C(=C)[C@@H]1[C@@H](O)[C@H](C(=C)C(=O)OC)[C@@H](O)C2,inactive
17,CC1CC(=O)C2=C(C1)C1OC1C1(O)C2C(=O)c2cccc(O)c2C1O (stereo not drawn),inactive
18,Fc1ccc(-c2nc(-c3c(F)cccc3F)[nH]c2-c2ccncc2)cc1,inactive
19,CCC(C)/C=C(C)/C=C/C1=CC2=CC(=O)C3(C)OC(C)(O)C(C(=O)OC)C3C2=CO1 (stereo not drawn),inactive
